Assay [1] in a line: qHTS assay for small molecule disruptors of the mitochondrial membrane potential - 1 hr assay (AID 651754). Further: nearly all actives have a fitted effect of over 35% in size. A digest of the protocol:
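HepG2 cells, attached overnight at 37C, were exposed to compound or DMSO vehicle for 1 hr at 37C, 5% CO2, then stained with Mito-MPS dye for 30 min. Red aggregate versus green monomer fluorescence reports membrane potential.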
In general terms: In qHTS, concentration-response curves come from the screen itself.

Assay [2] deals with Peroxisome proliferator-activated receptor gamma (Homo sapiens) (UniProt P37231). Briefly: qHTS assay for small molecule antagonists of peroxisome proliferator-activated receptor gamma signaling (AID 588537; active means well fitted inhibition curve with a large enough effect in the signal ratio, with a control signal flat, not every such curve was filed as active; the % refers to the signal ratio;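 further: reporter cells co-stimulated with 50 nM rosiglitazone agonist during compound treatment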). A digest of the protocol: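 Step one: plate 3000 HEK293 UAS-bla cells per well in medium with 1% stripped serum and hold 6-6.5 h at 37 C. Step two: add compound and 50 nM agonist for 16 h. Step three: CCF4 loading, fluorescence read.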

The target in assay [3] is Cytochrome P450 3A4 (Homo sapiens) (UniProt P08684). As to the kind of experiment: qHTS Assay for Activators of Cytochrome P450 3A4 (AID 885; active means well fitted activation curve with a large enough effect; further: nearly all actives have a fitted effect of over 65% in size). The method in brief:
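20nM CYP3A4 + 25uM Luciferin-PPXE (=KM), 200mM KPO4; cpd 10 min RT; NADPH regen, 60 min RT; stop w/ detection buffer, 20 min; luminescence. Normalized to 57 uM ketoconazole.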

Assay [4] addresses Peroxisome proliferator-activated receptor delta (Homo sapiens) (UniProt Q03181). As to the kind of experiment: qHTS assay for small molecule antagonists of peroxisome proliferator-activated receptor delta signaling (AID 588535; active means well fitted inhibition curve with a large enough effect in the signal ratio, with a control signal flat, not every such curve was filed as active; the % refers to the signal ratio). The method in brief:
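Cells were seeded at 4000 per well in assay medium containing 2% charcoal/dextran FBS and held 5 hrs at 37 C. Compounds were then added for 18 hrs. CCF4 substrate was applied for 2 hrs at room temperature before fluorescence reading.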

For assay [5], the target named is Androgen receptor (Homo sapiens) (UniProt P10275). Briefly: qHTS assay for small molecule antagonists of androgen receptor signaling (AID 588516; active means well fitted curve in the direction sought with a large enough effect in the signal ratio, with a control signal flat, not every such curve was filed as active; the % refers to the signal ratio). The method in brief: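 AR-UAS-bla-GripTite HEK 293 cells (2000/well, 5 h at 37 C) received compound titrations, then R1881 at 10 nM final; after 16 h at 37 C, CCF4 dye 2 h RT, beta-lactamase fluorescence read; IC50 from Hill fits.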

SMILES strings stand for the structures. Results filed as inconclusive are left out. Where a call stands in place of a potency, no number is given. Calls of active or inactive are those of the source. Unless noted, the call rests on the fitted dose curve.

Sequence of Peroxisome proliferator-activated receptor gamma (Homo sapiens) (P37231 whole entry, looked up): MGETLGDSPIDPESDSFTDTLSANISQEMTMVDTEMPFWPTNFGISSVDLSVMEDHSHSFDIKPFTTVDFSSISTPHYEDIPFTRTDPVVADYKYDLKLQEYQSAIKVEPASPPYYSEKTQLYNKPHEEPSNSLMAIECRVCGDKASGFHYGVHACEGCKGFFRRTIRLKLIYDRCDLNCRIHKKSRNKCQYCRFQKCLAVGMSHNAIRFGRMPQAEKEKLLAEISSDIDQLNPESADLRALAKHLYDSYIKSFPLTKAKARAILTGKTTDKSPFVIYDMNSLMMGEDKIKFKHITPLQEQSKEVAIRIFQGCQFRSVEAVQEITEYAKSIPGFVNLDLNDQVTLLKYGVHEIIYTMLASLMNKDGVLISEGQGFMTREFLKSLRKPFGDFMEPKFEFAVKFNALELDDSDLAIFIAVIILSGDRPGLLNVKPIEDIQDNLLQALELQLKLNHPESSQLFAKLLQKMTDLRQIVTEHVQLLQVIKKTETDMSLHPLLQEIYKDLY
Sequence of Androgen receptor (Homo sapiens) (P10275 whole entry, looked up): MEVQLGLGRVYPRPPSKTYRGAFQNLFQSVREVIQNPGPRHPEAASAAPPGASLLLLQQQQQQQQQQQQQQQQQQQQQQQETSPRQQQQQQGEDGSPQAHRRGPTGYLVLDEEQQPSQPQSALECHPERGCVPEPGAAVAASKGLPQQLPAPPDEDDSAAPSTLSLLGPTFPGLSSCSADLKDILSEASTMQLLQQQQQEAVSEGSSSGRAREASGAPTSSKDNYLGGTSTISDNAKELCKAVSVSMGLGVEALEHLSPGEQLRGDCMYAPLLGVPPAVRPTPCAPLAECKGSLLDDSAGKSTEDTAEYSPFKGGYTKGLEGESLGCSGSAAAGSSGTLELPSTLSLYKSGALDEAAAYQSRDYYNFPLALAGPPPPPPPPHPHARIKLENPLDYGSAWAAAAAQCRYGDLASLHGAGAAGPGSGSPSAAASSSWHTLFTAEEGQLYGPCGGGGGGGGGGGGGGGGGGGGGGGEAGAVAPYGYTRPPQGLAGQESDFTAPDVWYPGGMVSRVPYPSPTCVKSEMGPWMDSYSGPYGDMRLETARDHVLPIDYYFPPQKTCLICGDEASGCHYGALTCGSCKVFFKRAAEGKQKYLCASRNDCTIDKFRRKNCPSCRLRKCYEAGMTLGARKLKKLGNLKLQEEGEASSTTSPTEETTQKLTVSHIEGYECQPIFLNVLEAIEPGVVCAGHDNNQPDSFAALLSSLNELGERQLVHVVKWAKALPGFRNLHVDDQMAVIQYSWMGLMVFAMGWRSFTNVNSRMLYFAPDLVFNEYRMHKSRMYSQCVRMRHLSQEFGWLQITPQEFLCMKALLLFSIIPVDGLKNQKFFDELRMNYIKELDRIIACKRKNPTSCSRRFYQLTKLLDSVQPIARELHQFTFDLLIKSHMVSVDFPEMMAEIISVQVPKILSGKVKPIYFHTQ
Sequence of Peroxisome proliferator-activated receptor delta (Homo sapiens) (Q03181 whole entry, looked up): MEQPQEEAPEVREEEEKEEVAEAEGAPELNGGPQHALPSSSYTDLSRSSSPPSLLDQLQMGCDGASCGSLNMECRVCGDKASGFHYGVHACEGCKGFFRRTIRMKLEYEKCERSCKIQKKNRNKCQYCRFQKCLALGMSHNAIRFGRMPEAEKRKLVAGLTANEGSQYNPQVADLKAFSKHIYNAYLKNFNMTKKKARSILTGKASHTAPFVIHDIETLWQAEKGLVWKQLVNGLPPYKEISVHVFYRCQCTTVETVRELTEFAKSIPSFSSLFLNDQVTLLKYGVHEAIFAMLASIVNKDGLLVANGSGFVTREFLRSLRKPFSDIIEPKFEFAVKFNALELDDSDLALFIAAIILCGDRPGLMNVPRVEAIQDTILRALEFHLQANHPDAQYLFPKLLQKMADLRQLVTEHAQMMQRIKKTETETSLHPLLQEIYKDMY
Sequence of Cytochrome P450 3A4 (Homo sapiens) (P08684 whole entry, looked up): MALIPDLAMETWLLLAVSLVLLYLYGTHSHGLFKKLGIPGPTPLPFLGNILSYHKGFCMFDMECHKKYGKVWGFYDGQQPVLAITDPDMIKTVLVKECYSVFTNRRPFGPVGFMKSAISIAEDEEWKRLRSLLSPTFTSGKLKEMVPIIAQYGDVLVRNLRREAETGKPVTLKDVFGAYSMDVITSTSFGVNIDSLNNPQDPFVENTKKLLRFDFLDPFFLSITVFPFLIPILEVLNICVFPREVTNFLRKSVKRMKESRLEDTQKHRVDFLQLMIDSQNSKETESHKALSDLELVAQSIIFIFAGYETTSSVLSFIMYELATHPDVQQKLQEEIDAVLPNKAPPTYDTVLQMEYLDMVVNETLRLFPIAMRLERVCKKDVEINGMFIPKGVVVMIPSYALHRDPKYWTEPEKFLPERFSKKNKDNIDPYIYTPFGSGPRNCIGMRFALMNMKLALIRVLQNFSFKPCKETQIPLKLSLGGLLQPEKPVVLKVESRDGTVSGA

Regarding `N#CCCCl`, the Potency result in assay [1] is “inactive”. Regarding `Nc1ccc(Br)cc1`, in assay [1], the Potency entry was “inactive”.

Consider `CCCC(=O)Cl`, for which the Potency entry in assay [2] is “inactive”. In the case of `CCOP(=S)(OCC)Oc1ccc([N+](=O)[O-])cc1`, the Potency result in assay [3] was “inactive”.

As for `COc1ccc(N)cc1`, the Potency entry in assay [3], in assay [4] and in assay [1] was “inactive” in each case. In the case of `ClC(Cl)=C(Cl)C(Cl)=C(Cl)Cl`, the Potency result in assay [1] was “inactive”. `S=C=Nc1cccc2ccccc12`: the Potency entry in assay [3] and in assay [5] was “inactive” each time.

Turning to `C=CC(C)=O`, the Potency entry in assay [4] is “inactive”. For `c1ccc(-c2ccccc2)cc1`, the Potency entry in assay [5], in assay [4], in assay [2] and in assay [1] was “inactive” each time. `O=C(Cl)C(Cl)(Cl)Cl`: in assay [1], the Potency result is “inactive”. `CCCSC(=O)Cl`: in assay [1], the Potency result is “inactive”. For `Cc1cccc([N+](=O)[O-])c1`, the Potency result in assay [2] and in assay [1] was “inactive” throughout.

As to `Cc1ccc(O)c(C)c1`, in assay [4], the Potency result is “inactive”. On to `CN=C=S`, for which the Potency result in assay [4] and in assay [2] was “inactive” throughout. `C=CCOC(=O)c1ccccc1N`: the Potency entry in assay [5] is “inactive”. Consider `Nc1ccccc1Cl`, for which, in assay [1], the Potency result is “inactive”.

As for `[O-][Br+2]([O-])O`, the Potency result in assay [5], in assay [2] and in assay [1] was “inactive” throughout. On to `ClCBr`, for which the Potency result in assay [2] and in assay [1] was “inactive” in each case. Take `C=C(Cl)Cl`: the Potency result in assay [5] and in assay [4] was “inactive” each time. As for `CCSC(=O)Cl`, the Potency result in assay [5] was “inactive”.

Regarding `OCC(Br)CBr` (configuration not stated), the Potency entry in assay [2] and in assay [1] was “inactive” in each case. Regarding `Cc1ccc2ccccc2c1`, the Potency result in assay [5], in assay [4] and in assay [1] was “inactive” in each case. Consider `Clc1nc(Cl)nc(Cl)n1`, for which the Potency entry in assay [1] was “inactive”. Consider `c1ccc(OP(Oc2ccccc2)Oc2ccccc2)cc1`, for which the Potency entry in assay [2] is “inactive”. In the case of `CC(O)CCl` (configuration not stated), the Potency entry in assay [4] and in assay [1] was “inactive” in each case. On to `Brc1ccc(Oc2cc(Br)c(Br)cc2Br)c(Br)c1`, for which the Potency entry in assay [4] is “inactive”.

For `c1ccc2c(c1)CCCC2`, the Potency entry in assay [5] is “inactive”. With `C=CC1CC=CCC1` (configuration not stated), the Potency result in assay [2] was “inactive”. `Cc1cccc(C#N)c1`: the Potency entry in assay [4] was “inactive”. For the molecule `O=[N+]([O-])c1cccc2ccccc12`, the Potency result in assay [2] and in assay [1] was “inactive” each time. Turning to `CCOc1ccc(N)cc1`, in assay [1], the Potency entry is “inactive”. Regarding `C=C(C)C(=O)OCC1CO1` (configuration not stated), the Potency entry in assay [4] is “inactive”. For the molecule `ClC(Cl)(Cl)c1ccccc1`, the Potency entry in assay [4] and in assay [1] was “inactive” in each case. In the case of `O=C(Cl)/C=C/C(=O)Cl`, the Potency entry in assay [5], in assay [2] and in assay [1] was “inactive” throughout.

Take `CCN(CC)c1ccccc1`: the Potency entry in assay [5] is “inactive”.

Turning to `C=CCOC(C)=O`, the Potency entry in assay [1] was “inactive”. For the molecule `Cc1ccccc1N`, the Potency result in assay [3] and in assay [1] was “inactive” each time. On to `C[C@]12CC[C@H]3[C@@H](CCC4=CC(=O)CC[C@@]43C)[C@@H]1CC[C@@H]2O`, for which the Potency entry in assay [1] was “inactive”.

For the molecule `O=[N+]([O-])c1ccc(Cl)c(Cl)c1`, the Potency entry in assay [2] is “inactive”. For the molecule `C=CC(N)=O`, in assay [1], the Potency result was “inactive”. For the molecule `Clc1nc(Cl)nc(Nc2ccccc2Cl)n1`, the Potency result in assay [1] is “inactive”. Turning to `Clc1ccc2ccccc2c1`, the Potency result in assay [5] and in assay [2] was “inactive” each time. On to `CC(C)(C)OO`, for which the Potency result in assay [5], in assay [4] and in assay [1] was “inactive” throughout.

For the molecule `COc1ccc(C=O)cc1OC`, the Potency entry in assay [2] and in assay [1] was “inactive” in each case.

Turning to `CC(C)(OO)c1ccccc1`, the Potency result in assay [4] and in assay [1] was “inactive” in each case.

As for `OCC1CO1` (configuration not stated), the Potency entry in assay [4] and in assay [2] was “inactive” in each case. For the molecule `c1nc[nH]n1`, the Potency entry in assay [3] and in assay [4] was “inactive” each time. For the molecule `NC(=S)Nc1ccccc1`, the Potency result in assay [4] and in assay [2] was “inactive” throughout.
